Assay results: PubChem BioAssay (NCATS)
Records with an inconclusive call do not appear. Activity calls are given as the source filed them. Unless noted, the call rests on the fitted dose curve; in most records, active means well fitted curve in the direction sought with a large enough effect; inconclusive means small, poorly fitted or top-dose-only effect, or another doubt; inactive means no such curve, though single readings can be large; an effect the other way counts as inactive or inconclusive.

Key:
[1] = target: Cytochrome P450 1A2 (Homo sapiens) (UniProt P05177); assay: p450-cyp1a2 (AID 410; calls by dose curve; further: potency means the concentration at half of the fitted maximal effect;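 on activity change, negative = inhibition: -100% = full effect of reference inhibitor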)
Procedure, shortened: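 Luminescent readout of luciferin formed from Luciferin-ME by human CYP1A2; data normalized against complete inhibition by 57 uM furafylline. Enzyme 20nM, substrate 100uM at Km, 100mM KPO4 buffer, 60 min reaction at room temperature.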

[2] = target: Glucocorticoid receptor (Homo sapiens) (UniProt P04150); assay: GR-GFP Redistribution (AID 450;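 active means compounds whose dose series gives a full or clear partial fitted curve of increased nuclear translocation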; further: potency means the concentration at half of the fitted maximal effect); conditions: U2OS GR-GFP nuclear translocation, laser cytometry, 2 h
[3] = target: Glucocorticoid receptor (Homo sapiens) (UniProt P04150); assay: GR-EFC Redistribution (AID 451; calls by dose curve; further: potency means the concentration at half of the fitted maximal effect); conditions: CHO-K1 GR-EFC translocation, beta-gal luminescence, 2 h
Procedure, shortened: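 Translocation of GR-ED fusion to nuclear EA restores b-gal, read by luminescence after 1 h room-temperature detection. Engineered CHO-K1 biosensor cells, 1,000/well, exposed 2 h at 37 C to titrations up to 46 uM final.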

[4] = target: Mitogen-activated protein kinase 10 (Mus musculus) (UniProt Q61831); assay: JNK3 AlphaScreen Assay (AID 530; active means well fitted curve in either direction with a large enough effect, not every such curve was filed as active;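 further: kinase came from lysate of stimulated human HepG2 cells; signal reports phosphorylation of biotinylated GST-cJun 1-79 at Ser73 with 10 µM ATP; on the % scale 0 is the no-effect control and ±100 the full control effect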)
Procedure, shortened: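 Compound titrations were preincubated 15 minutes at room temperature with substrate, antibody and pre-activated JNK3-containing HepG2 lysate. Reactions were started with 10 uM ATP and stopped with EDTA-containing bead buffer for AlphaScreen detection.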

[5] = target: Cytochrome P450 2C9 (Homo sapiens) (UniProt P11712); assay: qHTS Assay for Inhibitors and Substrates of Cytochrome P450 2C9 (AID 883); further: on the % scale 0 is the no-effect control and ±100 the full control effect; nearly all actives have a fitted effect of over 60% in size
Procedure, shortened: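 Inhibition of CYP2C9 is scored as loss of luminescence, with 57uM sulphaphenazole defining 100% inhibition. Substrate Luciferin-H is used at 100uM, equal to its KM; enzyme at 10nM in 25mM KPO4, 60 min at 37C with NADPH regeneration.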

[6] = target: Cytochrome P450 2D6 (Homo sapiens) (UniProt P10635); assay: qHTS Assay for Inhibitors and Substrates of Cytochrome P450 2D6 (AID 891); further: potency means the concentration at half of the fitted maximal effect; nearly all actives have a fitted effect of over 60% in size
Procedure, shortened: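 Human CYP2D6 (5 nM) with 30 uM Luciferin-ME EGE (at Km) in 100 mM KPO4, compound preincubated 10 min, then NADPH regeneration system for 60 min at room temperature. Luciferin read by luminescence; normalized to 1.43 uM quinidine.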

[7] = target: Ubiquitin carboxyl-terminal hydrolase 1 (Homo sapiens) (UniProt O94782); assay: Inhibitors of USP1/UAF1: Pilot qHTS (AID 504865);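 further: rhodamine fluorescence freed from ubiquitin-rhodamine substrate followed over time; top concentration of the series differs between compounds; on the % scale 0 is the no-effect control and ±100 the full control effect; nearly all actives have a fitted effect of over 35% in size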
Procedure, shortened: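 Enzyme-free wells gave the negative control, while test wells held 1nM USP1/UAF1 preincubated with compound for 15 min at room temperature. Ub-Rho at 150nM final started the reaction, and fluorescence at 480/540 nm was recorded kinetically.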

[8] = target: DNA dC->dU-editing enzyme APOBEC-3G (Homo sapiens) (UniProt Q9HC16); assay: qHTS for inhibitors of Vif-A3G interactions: Validation (AID 588379); further: 0% is about no effect
Procedure, shortened: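 HeLa cells stably expressing Vif and A3G-eYFP, 700 cells/well, incubated overnight at 37 deg C, then exposed to compound overnight at 37 deg C. Inhibition of Vif-mediated degradation read as increased yellow fluorescence (Ex 488/Em 500-530) by laser-scanning cytometry.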

[9] = system: Zika virus NS2B-NS3 protease; assay: Primary screen GU AMC qHTS for Zika virus inhibitors (AID 1347154);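 further: 0% = no-inhibitor control and -100% = no-enzyme control; nearly all actives have a fitted effect of over 70% in size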
Procedure, shortened: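 Fluorogenic AMC-substrate cleavage by noncovalent NS2B-NS3 protease complex (25 nM, pH 8.0 Tris buffer with Tween 20) followed for 15 minutes at room temperature (~20% conversion). Percent inhibition from ex340/em450 signal change, fitted by 4-parameter Hill equation.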

[10] = Primary qHTS for small molecule stabilizers of the endoplasmic reticulum resident proteome: Secreted ER Calcium Modulated Protein (SERCaMP) assay (AID 1508630); further: on the % scale 0 is the no-effect control and ±100 the full control effect
Procedure, shortened: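 GLuc-SERCaMP-expressing SH-SY5Y cells, pretreated 16 h with compound, are challenged with thapsigargin to empty ER calcium stores; after 4 h, coelenterazine is added directly to the medium and luminescence is imaged.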

[11] = target: 3',5'-cyclic-AMP phosphodiesterase 4B (Homo sapiens) (UniProt Q07343); assay: qHTS Assay for Inhibitors of PDE-IV (AID 607; active means well fitted activation curve with a large enough effect in the main read-out, with a control signal flat, not every such curve was filed as active; further: % of control where 0% means no effect)
Procedure, shortened: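 Live HEK293 cells with a modified cyclic nucleotide-gated (CNG) channel report intracellular cAMP via membrane-potential dye fluorescence (ex 535/em 590 nm). Endogenous PDE-IV was targeted. Compounds were tested at up to 22.9 uM final; RO 20-1724 100 uM served as control.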

[12] = AP1 Signaling Pathway (AID 357; active means well fitted curve in either direction with a large enough effect, not every such curve was filed as active;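 further: ME-180 reporter cells stimulated with EGF at its EC50 level; on the % scale 0 is the no-effect control and ±100 the full control effect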)
Procedure, shortened: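 Cells are seeded overnight, exposed to compound titrations and an EC50 level of EGF for 5 hours at 37 °C, then loaded with CCF4 dye for 2.5 hours. Beta-lactamase activity under the AP-1 element is read as a blue/green ratio.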

[13] = Stat Signaling Pathway (AID 446; active means well fitted curve in either direction with a large enough effect, not every such curve was filed as active;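 further: ME-180 cervical cancer cells given 40 pM IL-6 alongside compound; SIE-controlled beta-lactamase reporter measured as 460/530 nm FRET emission ratio; on the % scale 0 is the no-effect control and ±100 the full control effect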)
Procedure, shortened: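 IL-6/STAT signaling read in ME-180 cells via an SIE beta-lactamase reporter. Stimulus was 40 pM IL-6 (its AC50) for 5 hrs, so both activation and inhibition register.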

[14] = target: Cytochrome P450 3A4 (Homo sapiens) (UniProt P08684); assay: qHTS Assay for Activators of Cytochrome P450 3A4 (AID 885); further: nearly all actives have a fitted effect of over 65% in size
Procedure, shortened: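 Quantitative HTS format: compounds preincubated with 20nM human CYP3A4 and Luciferin-PPXE substrate at KM, reaction started by NADPH regeneration, stopped after 60 min, luciferase luminescence read 20 min later.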

[15] = target: Cytochrome P450 2C19 (Homo sapiens) (UniProt P33261); assay: qHTS Assay for Inhibitors and Substrates of Cytochrome P450 2C19 (AID 899); further: on the % scale 0 is the no-effect control and ±100 the full control effect; nearly all actives have a fitted effect of over 60% in size
Procedure, shortened: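 5nM enzyme + 10uM Luciferin-H EGE (=KM), 50mM KPO4; cpd pin-transferred, 10 min 37C; NADPH regen, 60 min 37C; stopped w/ luciferin detection reagent, 20 min; luminescence. Normalized to 57uM ketoconazole (AC100).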

[16] = NFAT Signaling Pathway (AID 444; active means well fitted curve in either direction with a large enough effect, not every such curve was filed as active); conditions: Jurkat NFAT-bla M1, carbachol, beta-lactamase ratio, 5 h; at 38 µM (top of the series)
Procedure, shortened: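 Read-out: CCF4 FRET ratio (460 nm/530 nm) after 1 h RT dye loading, used for %activity and AC50 from titration series. Cells: Jurkat NFAT-β-lactamase/M1 line, treated with compound plus 1 uM carbachol for 5 h, 37 °C.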

[17] = target: Muscarinic acetylcholine receptor M1 (Rattus norvegicus) (UniProt P08482); assay: qHTS Assay for Antagonists of Acetylcholine Muscarinic M1 Receptor: Kinetic Measurement of Intracellular Calcium Response (AID 943);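 further: Fluo-4 calcium signal as peak divided by basal fluorescence over 4 min; nearly all actives have a fitted effect of over 75% in size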
Procedure, shortened: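 Rat M1-CHO cells, 2000/well, overnight → Fluo-4 no-wash dye with probenecid, 1 h 37C → compound 10 min, room temp → basal read 6 s → carbachol EC80 (100 nM) → 4 min kinetic read; peak/basal.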

[18] = target: Muscarinic acetylcholine receptor M1 (Rattus norvegicus) (UniProt P08482); assay: qHTS Assay for Antagonists of Acetylcholine Muscarinic M1 Receptor: Measurement of IP-One Response (AID 944); further: nearly all actives have a fitted effect of over 75% in size
Procedure, shortened: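 M1-CHO (rat), 2000 cells/well, overnight recovery; cpd 10 min; carbachol EC80 (200 nM), 30 min, HEPES buffer + 50 mM LiCl pH 7.4; IP-One HTRF, Ex 337, Em 620/665 nm.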

[19] = target: Pyruvate kinase (Leishmania mexicana) (UniProt Q27686); assay: qHTS Validation Assay for Inhibitors of Leishmania Mexicana Pyruvate Kinase (AID 945);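 further: 0% = DMSO only neutral control wells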
Procedure, shortened: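 Mutant LmPYK (E451W), 0.2 nM, plus 0.5 mM PEP and 0.1 mM ADP in 50 mM imidazole pH 7.2 containing 0.01% Tween 20 and 0.05% BSA. Incubated 1 h at room temperature; luminescence via PKLight, normalized to DMSO.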

[20] = target: Pyruvate kinase PKM (Homo sapiens) (UniProt P14618); assay: qHTS Assay for Activators of Human Muscle Pyruvate Kinase (AID 954; active means well fitted curve in the direction sought with a large enough effect, not every such curve was filed as active;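 further: 0% = uninhibited enzyme and -100% = no enzyme or full thiadiazolimine inhibition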)
Procedure, shortened: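 Enzyme was run at intermediate activity so both inhibitors and activators could be detected. ATP formed from ADP and PEP by 0.1 nM human PKM2 during a 1 h room-temperature incubation was quantified by coupled luciferase luminescence.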

[21] = target: Alpha-galactosidase (Coffea arabica) (UniProt Q42656); assay: Counterscreen for Glucocerebrosidase Inhibitors: qHTS Assay for Coffee Bean alpha-Galactosidase at pH 4.5 (AID 957);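 further: plate controls were enzyme alone for no effect and no enzyme for full effect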
Procedure, shortened: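 Coffee bean alpha-galactosidase 2 nM, substrate 4-MU-alpha-Gal 80 uM, pH 4.5 citrate/Tween-20, 20 min RT. Cpd titration 0.7 nM–77 uM. Stop pH 10, fluorescence 365/440 nm; Hill-equation AC50.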

[22] = target: Alpha-galactosidase A (Homo sapiens) (UniProt P06280); assay: Counterscreen for Glucocerebrosidase Inhibitors: qHTS Assay for Human alpha-Galactosidase at pH 4.5 (AID 992); further: 0% is about no effect
Procedure, shortened: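 Read-out is 4-methylumbelliferone fluorescence (365 nm excitation, 440 nm emission) after a pH 10 NaOH/glycine stop. Reactions held 2 nM enzyme and 80 uM substrate at pH 4.5 for 20 min at room temperature.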

[23] = target: alpha-glucosidase (Oryza sativa, rice) (UniProt Q653V4); assay: Counterscreen for Glucocerebrosidase Inhibitors: qHTS Assay for Rice alpha-Glucosidase at pH 5.0 (AID 997);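 further: 0% = full activity with enzyme and -100% = basal without enzyme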
Procedure, shortened: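 Rice alpha-glucosidase (4 nM final) with 400 uM 4-methylumbelliferyl-alpha-D-glucopyranoside in citrate buffer pH 5.0, 20 min at room temperature, stopped at pH 10; fluorescence 365/440 nm, compounds 0.7 nM–77 uM, AC50 from Hill fits.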

[24] = target: Alpha-galactosidase (Coffea arabica) (UniProt Q42656); assay: Counterscreen for Glucocerebrosidase Inhibitors: qHTS Assay for Coffee Bean alpha-Galactosidase at pH 5.9 (AID 998);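 further: plate controls were uninhibited enzyme for no effect and no-enzyme basal signal for full effect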
Procedure, shortened: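 Compounds were titrated from 0.7 nM to 77 uM against green coffee bean alpha-galactosidase (2 nM) using 80 uM fluorogenic 4-methylumbelliferyl substrate. After 20 min at room temperature, reactions were stopped at pH 10 and read by fluorescence.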

[25] = target: Rap guanine nucleotide exchange factor 3 (Homo sapiens) (UniProt O95398); assay: Confirmatory qHTS for antagonist of cAMP-regulated guanine nucleotide exchange factor 3 (EPAC1) (AID 1645880);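 further: plate controls were DMSO only for no effect and full effect of the ATA control for full effect; nearly all actives have a fitted effect of over 55% in size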
Procedure, shortened: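 Nucleotide exchange uses 100 nM EPAC1, 250 nM RAP1B-BODIPY-GDP and 50 uM GDP, with compounds in a concentration-titration series. After 5 min at room temperature, fluorescence (480 nm ex/540 nm em) is read every 5 min for 30 min. Data are normalized to control ATA and DMSO.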

[26] = target: Rap guanine nucleotide exchange factor 4 (Homo sapiens) (UniProt Q8WZA2); assay: Confirmatory qHTS for antagonist of cAMP-regulated guanine nucleotide exchange factor 4 (EPAC2) (AID 1645885); further: potency means the concentration at half of the fitted maximal effect; nearly all actives have a fitted effect of over 25% in size

Sequence of DNA dC->dU-editing enzyme APOBEC-3G (Homo sapiens) (Q9HC16 whole entry, looked up): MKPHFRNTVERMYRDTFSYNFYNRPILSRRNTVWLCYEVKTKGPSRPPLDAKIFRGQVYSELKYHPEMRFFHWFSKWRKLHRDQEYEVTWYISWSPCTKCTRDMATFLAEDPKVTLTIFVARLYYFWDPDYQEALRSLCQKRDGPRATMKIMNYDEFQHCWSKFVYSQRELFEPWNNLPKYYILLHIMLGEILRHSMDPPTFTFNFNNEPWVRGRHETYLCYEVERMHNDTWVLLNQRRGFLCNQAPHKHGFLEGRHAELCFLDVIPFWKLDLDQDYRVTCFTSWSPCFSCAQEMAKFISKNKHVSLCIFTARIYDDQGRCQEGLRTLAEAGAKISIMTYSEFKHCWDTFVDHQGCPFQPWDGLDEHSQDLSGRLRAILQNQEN
Sequence of 3',5'-cyclic-AMP phosphodiesterase 4B (Homo sapiens) (Q07343 whole entry, looked up): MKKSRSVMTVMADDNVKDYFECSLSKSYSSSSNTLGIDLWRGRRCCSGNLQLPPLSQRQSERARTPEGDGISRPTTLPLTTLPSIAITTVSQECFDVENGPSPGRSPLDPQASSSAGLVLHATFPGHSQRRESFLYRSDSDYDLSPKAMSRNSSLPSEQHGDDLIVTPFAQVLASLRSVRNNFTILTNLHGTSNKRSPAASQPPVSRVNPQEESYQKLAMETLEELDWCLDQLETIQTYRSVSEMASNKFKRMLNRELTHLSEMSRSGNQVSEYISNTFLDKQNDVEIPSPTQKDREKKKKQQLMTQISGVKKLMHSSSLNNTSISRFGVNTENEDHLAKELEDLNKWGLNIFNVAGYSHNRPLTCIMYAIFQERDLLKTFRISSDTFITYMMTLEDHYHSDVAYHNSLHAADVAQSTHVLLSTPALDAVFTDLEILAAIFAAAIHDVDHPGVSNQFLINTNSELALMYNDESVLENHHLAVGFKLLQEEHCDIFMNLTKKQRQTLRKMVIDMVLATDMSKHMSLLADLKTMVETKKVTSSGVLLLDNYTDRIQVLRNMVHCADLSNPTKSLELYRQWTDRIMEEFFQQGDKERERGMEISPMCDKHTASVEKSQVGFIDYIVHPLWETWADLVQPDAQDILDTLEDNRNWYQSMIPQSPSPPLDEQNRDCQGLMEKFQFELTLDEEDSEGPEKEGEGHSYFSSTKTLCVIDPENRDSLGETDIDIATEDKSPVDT
Sequence of Glucocorticoid receptor (Homo sapiens) (P04150 whole entry, looked up, the tested form may be a part): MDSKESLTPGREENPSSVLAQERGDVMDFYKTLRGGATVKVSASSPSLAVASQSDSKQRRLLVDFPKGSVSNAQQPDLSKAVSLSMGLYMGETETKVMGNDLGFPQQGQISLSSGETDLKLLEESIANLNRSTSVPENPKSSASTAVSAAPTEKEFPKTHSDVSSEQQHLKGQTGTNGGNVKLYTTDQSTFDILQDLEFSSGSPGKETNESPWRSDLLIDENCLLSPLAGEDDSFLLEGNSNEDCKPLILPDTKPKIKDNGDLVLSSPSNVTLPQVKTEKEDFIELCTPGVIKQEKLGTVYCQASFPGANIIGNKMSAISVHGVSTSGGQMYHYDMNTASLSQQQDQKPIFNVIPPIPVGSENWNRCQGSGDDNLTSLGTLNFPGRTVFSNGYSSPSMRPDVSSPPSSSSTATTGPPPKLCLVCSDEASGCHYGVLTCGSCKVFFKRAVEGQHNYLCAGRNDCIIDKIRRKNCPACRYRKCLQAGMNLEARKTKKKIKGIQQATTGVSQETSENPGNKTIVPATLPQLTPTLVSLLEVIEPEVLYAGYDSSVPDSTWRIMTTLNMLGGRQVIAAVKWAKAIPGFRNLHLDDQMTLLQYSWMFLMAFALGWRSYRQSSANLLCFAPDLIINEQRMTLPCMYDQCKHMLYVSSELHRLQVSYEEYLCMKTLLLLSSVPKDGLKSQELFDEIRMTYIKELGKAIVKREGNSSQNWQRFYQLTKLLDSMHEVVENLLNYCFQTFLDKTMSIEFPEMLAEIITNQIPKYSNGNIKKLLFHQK
Sequence of Cytochrome P450 1A2 (Homo sapiens) (P05177 whole entry, looked up): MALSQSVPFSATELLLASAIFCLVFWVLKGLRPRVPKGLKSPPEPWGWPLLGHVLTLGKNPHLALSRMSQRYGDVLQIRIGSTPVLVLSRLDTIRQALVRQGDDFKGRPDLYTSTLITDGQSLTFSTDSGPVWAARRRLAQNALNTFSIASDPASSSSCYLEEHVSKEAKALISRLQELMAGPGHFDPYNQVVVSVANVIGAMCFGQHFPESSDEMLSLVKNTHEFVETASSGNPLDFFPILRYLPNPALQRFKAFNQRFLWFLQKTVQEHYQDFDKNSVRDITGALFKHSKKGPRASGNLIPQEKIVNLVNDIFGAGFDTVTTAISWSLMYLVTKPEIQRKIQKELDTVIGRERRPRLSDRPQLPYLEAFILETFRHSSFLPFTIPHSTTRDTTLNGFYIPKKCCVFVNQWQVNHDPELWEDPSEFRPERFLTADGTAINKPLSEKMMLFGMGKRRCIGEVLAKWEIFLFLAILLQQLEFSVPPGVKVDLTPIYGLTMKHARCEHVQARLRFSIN
Sequence of Ubiquitin carboxyl-terminal hydrolase 1 (Homo sapiens) (O94782 whole entry, looked up): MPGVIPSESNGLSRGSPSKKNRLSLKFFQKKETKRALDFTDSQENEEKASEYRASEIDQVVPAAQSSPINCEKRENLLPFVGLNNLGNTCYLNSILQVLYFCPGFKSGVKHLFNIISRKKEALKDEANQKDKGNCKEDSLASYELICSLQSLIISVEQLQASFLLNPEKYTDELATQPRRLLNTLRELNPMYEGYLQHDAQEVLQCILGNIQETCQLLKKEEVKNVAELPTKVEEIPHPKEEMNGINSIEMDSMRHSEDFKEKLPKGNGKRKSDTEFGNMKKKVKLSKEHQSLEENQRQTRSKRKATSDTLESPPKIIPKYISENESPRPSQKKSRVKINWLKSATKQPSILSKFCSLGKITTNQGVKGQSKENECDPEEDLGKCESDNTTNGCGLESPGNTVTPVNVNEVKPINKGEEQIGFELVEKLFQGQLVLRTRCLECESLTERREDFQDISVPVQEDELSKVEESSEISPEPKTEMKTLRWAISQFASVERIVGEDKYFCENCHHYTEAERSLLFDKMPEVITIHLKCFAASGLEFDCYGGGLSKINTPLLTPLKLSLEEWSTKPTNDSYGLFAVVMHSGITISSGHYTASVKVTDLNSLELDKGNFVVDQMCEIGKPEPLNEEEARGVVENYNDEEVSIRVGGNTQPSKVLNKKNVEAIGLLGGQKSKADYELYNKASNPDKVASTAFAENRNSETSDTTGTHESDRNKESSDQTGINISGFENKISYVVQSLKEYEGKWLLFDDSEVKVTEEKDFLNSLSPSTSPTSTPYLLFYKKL
Sequence of Cytochrome P450 2C9 (Homo sapiens) (P11712 whole entry, looked up): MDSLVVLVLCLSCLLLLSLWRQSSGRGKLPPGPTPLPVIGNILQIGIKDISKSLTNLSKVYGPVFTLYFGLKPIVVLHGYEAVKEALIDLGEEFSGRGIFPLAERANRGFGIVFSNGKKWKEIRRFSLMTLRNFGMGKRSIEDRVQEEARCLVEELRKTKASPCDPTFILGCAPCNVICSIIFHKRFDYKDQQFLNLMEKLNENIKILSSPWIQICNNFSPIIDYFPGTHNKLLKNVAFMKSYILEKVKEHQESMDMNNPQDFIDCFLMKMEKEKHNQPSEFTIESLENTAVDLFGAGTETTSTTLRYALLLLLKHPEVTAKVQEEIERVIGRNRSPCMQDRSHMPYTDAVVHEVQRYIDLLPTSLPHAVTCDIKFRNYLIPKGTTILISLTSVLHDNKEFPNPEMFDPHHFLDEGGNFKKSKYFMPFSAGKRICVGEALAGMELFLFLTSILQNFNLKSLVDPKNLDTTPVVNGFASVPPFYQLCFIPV
Sequence of Alpha-galactosidase (Coffea arabica) (Q42656 whole entry, looked up): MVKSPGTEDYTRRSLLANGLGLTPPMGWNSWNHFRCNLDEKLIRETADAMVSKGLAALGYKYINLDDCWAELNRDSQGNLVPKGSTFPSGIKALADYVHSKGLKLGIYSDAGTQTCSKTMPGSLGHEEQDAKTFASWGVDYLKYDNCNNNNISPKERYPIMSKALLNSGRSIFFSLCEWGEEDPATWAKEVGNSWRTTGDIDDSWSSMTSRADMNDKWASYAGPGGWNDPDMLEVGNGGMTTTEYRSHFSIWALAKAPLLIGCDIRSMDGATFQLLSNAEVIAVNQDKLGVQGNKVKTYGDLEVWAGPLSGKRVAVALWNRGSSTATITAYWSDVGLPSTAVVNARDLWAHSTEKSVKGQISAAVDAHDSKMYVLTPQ
Sequence of Muscarinic acetylcholine receptor M1 (Rattus norvegicus) (P08482 whole entry, looked up): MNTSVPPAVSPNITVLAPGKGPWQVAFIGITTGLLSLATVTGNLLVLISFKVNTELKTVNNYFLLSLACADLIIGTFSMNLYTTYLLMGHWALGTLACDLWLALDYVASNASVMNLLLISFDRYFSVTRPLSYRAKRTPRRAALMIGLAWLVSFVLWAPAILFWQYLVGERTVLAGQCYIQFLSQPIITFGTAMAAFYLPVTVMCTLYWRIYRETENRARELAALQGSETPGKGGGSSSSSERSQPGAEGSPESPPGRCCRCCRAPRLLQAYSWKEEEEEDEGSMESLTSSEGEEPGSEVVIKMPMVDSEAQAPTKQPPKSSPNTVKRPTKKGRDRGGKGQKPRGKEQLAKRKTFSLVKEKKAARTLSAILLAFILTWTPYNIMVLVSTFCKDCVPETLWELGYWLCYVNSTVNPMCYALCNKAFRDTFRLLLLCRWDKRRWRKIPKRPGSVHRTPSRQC
Sequence of Pyruvate kinase (Leishmania mexicana) (Q27686 2-499 E452W): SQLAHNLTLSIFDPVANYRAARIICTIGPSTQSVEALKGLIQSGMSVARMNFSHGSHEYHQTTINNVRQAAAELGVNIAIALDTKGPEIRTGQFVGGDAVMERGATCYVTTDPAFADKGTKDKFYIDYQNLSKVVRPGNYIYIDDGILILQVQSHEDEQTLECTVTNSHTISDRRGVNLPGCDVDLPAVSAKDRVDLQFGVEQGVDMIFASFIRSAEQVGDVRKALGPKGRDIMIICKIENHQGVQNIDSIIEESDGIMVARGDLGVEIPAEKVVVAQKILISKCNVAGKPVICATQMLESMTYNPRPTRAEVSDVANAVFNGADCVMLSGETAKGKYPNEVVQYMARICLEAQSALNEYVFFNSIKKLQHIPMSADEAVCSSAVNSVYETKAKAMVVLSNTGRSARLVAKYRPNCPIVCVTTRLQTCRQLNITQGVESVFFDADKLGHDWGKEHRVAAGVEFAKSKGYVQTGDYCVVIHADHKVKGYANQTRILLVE

Cn1cc(C(=O)C(=O)N[C@H]2CN3CCC2CC3)c2ccccc21
inactive: Potency [2] > 46 µM | Potency [3] > 46 µM | outcome [4] | Potency [5] | Potency [7] | Potency [8] | Potency [9] | Potency [10]
active: Potency [1] 15.8 µM | Potency [6] 0.0631 µM

CC(=O)N1CC[N+](C)(C)CC1
inactive: Potency [1] | Potency [2] > 46 µM | Potency [3] > 46 µM | outcome [4] | Potency [11] | Potency [8] | Potency [9] | Potency [10]

S=C=Nc1cccc(C2(N3CCCCC3)CCCCC2)c1
inactive: outcome [12] | Potency [1] | outcome [13] | Potency [2] > 46 µM | Potency [3] > 46 µM | outcome [4] | Potency [11] | Potency [5] | Potency [14] | Potency [15] | Potency [8] | Potency [9] | Potency [10]

C[C@H](N)Cc1cnc[nH]1
inactive: outcome [12] | activity change, negative = inhibition [16] 4.34% | outcome [13] | Potency [2] > 46 µM | Potency [3] > 46 µM | outcome [4] | Potency [11] | Potency [17] | Potency [18] | outcome [19] | outcome [20] | outcome [21] | outcome [22] | outcome [23] | outcome [24] | Potency [7] | Potency [8] | Potency [9] | Potency [10]

O=C1CS[C@@H](c2ccccc2Cl)c2cc(Cl)ccc2N1
active: Potency [26] 49.4 µM
inactive: Potency [2] > 46 µM | Potency [3] > 46 µM | Potency [8] | Potency [9] | Potency [10] | Potency [25]
